Laboratory results from PubChem BioAssay (Tox21).
Values joined by “and” are separate entries in the source; they are usually repeats but may differ in a detail not shown here. Equal entries are not always repeated. Records with an inconclusive call do not appear. More than one record can exist for a structure, and the calls need not agree. Active and inactive are the calls of the source. Unless noted, the call rests on the fitted dose curve; in most records, active means well fitted curve in the direction sought with a large enough effect in the repeat runs; inconclusive means weak or mixed curves; inactive means no such curve, though single readings can be large; an effect the other way counts as inactive or inconclusive.

Assays:
[1] = qHTS assay to identify small molecule antagonists of the glucocorticoid receptor (GR) signaling pathway - cell viability counter screen (AID 720693); further: nearly all actives have a fitted effect of over 55% in size; further: potency means the concentration at half of the fitted maximal effect
[2] = qHTS assay for identifying genotoxic compounds that show differential cytotoxicity against isogenic chicken DT40 cell lines with known DNA damage response pathways - wild type cell line (AID 743012); further: nearly all actives have a fitted effect of over 60% in size; further: potency means the concentration at half of the fitted maximal effect
Method in brief: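 300 wt DT40 cells/well; cpd (DMSO) pintool-transferred after ~0.5 h at 37 C/5% CO2; 40 h incubation; CellTiter-Glo added, 30 min RT; luminescence read.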

[3] = qHTS assay for identifying genotoxic compounds that show differential cytotoxicity against isogenic chicken DT40 cell lines with known DNA damage response pathways - Rev3 mutant cell line (AID 743014); further: nearly all actives have a fitted effect of over 55% in size; further: potency means the concentration at half of the fitted maximal effect
[4] = qHTS assay for identifying genotoxic compounds that show differential cytotoxicity against isogenic chicken DT40 cell lines with known DNA damage response pathways - Rad54/Ku70 mutant cell line (AID 743015); further: nearly all actives have a fitted effect of over 60% in size; further: potency means the concentration at half of the fitted maximal effect
[5] = qHTS assay to identify small molecule antagonists of the androgen receptor (AR) signaling pathway - cell viability counter screen (AID 743033; further: nearly all actives have a fitted effect of over 45% in size; further: potency means the concentration at half of the fitted maximal effect)
[6] = qHTS assay to identify small molecule antagonists of the androgen receptor (AR) signaling pathway using the MDA cell line - cell viability counter screen (AID 743041; further: nearly all actives have a fitted effect of over 45% in size)
Method in brief: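 qHTS viability read-out; MDA-kb2 AR-luc; R1881-stimulated; 16 h exposure at 37C, 0% CO2; CellTiter-Fluor, 30 min; fluorescence intensity.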

[7] = biological target: Androgen receptor (Homo sapiens) (UniProt P10275); experiment: qHTS assay to identify small molecule antagonists of the androgen receptor (AR) signaling pathway (AID 743035; active means well fitted inhibition curve with a large enough effect in the signal ratio in the repeat runs, not every such curve was filed as active; the % refers to the signal ratio; further: potency means the concentration at half of the fitted maximal effect)
Androgen receptor (Homo sapiens), sequence (P10275 whole entry, looked up): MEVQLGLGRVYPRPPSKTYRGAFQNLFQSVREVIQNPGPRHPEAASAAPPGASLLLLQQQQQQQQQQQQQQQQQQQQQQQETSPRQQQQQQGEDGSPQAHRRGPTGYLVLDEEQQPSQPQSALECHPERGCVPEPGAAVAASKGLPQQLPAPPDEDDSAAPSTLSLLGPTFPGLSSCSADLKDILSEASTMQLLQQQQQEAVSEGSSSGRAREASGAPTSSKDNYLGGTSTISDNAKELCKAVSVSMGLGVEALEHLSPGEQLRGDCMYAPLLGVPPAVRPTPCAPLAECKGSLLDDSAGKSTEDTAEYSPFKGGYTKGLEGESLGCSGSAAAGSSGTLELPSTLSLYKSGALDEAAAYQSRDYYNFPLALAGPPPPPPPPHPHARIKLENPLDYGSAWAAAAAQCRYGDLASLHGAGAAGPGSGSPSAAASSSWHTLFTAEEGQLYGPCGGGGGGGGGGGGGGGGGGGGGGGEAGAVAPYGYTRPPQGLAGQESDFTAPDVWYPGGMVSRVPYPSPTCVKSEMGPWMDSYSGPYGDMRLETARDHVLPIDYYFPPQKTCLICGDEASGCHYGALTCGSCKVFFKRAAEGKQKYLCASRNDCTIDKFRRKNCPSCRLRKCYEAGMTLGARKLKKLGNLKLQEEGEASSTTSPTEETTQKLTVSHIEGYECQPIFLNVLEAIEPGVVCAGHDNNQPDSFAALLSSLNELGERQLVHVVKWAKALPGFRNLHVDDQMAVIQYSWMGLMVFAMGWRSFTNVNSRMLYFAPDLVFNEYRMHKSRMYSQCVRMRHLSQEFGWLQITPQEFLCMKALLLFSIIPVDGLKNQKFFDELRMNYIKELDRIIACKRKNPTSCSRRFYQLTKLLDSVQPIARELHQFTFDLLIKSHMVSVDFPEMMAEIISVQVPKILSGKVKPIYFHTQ
Method in brief: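 In this cell-based reporter screen, compounds were tested in concentration series against R1881-activated HEK293 cells expressing beta-lactamase under UAS control; after 16 h at 37C, FRET substrate was added and fluorescence read 2 h later.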

[8] = biological target: Androgen receptor (Homo sapiens) (UniProt P10275); experiment: qHTS assay to identify small molecule agonists of the androgen receptor (AR) signaling pathway (AID 743036; active means well fitted activation curve with a large enough effect in the signal ratio in the repeat runs, with a control signal flat, not every such curve was filed as active; the % refers to the signal ratio)
Method in brief: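 AR-UAS-bla HEK293 cells, plated 4 h before dosing, were treated with compound for 16 h at 37C. beta-Lactamase reporter read after 2 h with LiveBLAzer B/G FRET substrate at room temperature.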

[9] = biological target: Androgen receptor (Homo sapiens) (UniProt P10275); experiment: qHTS assay to identify small molecule agonists of the androgen receptor (AR) signaling pathway using the MDA cell line (AID 743040; further: potency means the concentration at half of the fitted maximal effect; on all read-outs here: nearly all actives have a fitted effect of over 20% in size); settings: MDA-kb2 AR-luc cells, MMTV luciferase, 16 h; for activity change: stronger effect = higher value
Method in brief: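 Agonist activity is measured as luciferase luminescence in human MDA-kb2 cells whose MMTV reporter responds to both AR and GR. Compounds in DMSO incubate 16 h at 37C, 0% CO2, and ONE-Glo is read after 30 min.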

[10] = biological target: Androgen receptor (Homo sapiens) (UniProt P10275); experiment: qHTS assay to identify small molecule antagonists of the androgen receptor (AR) signaling pathway using the MDA cell line (AID 743042; further: nearly all actives have a fitted effect of over 55% in size; further: potency means the concentration at half of the fitted maximal effect)
Method in brief: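 MDA-kb2 cells (human breast carcinoma, stably carrying an MMTV-luciferase reporter responsive to AR and GR) were plated at 3,000 cells/well and preincubated 5 hr at 37C, then given compound plus R1881 agonist for 16 h. ONE-Glo luminescence was read.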
On the % scale 0 is the no-effect control and ±100 the full control effect.

CCCCSP(=O)(SCCCC)SCCCC
inactive: Potency [1] | Potency [3] | Potency [4] | Potency [5] | Potency [6]
active: Potency [2] 61.1 µM

COP(=S)(OC)Oc1ccc(S(=O)(=O)N(C)C)cc1
inactive and 34.4 µM (active): Potency [4]
active: Potency [2] 19.3 µM
inactive: Potency [1] | Potency [5] | Potency [7] | Potency [8] | activity change ([9]; at 70.3 µM (top of the series)) -0.992% and -9.46% | Potency [6]
inactive and 61.1 µM (active): Potency [10]
inactive and 24.3 µM (active): Potency [3]

CC1CC(=O)O1 (centres undefined)
inactive: Potency [1] | Potency [2] | Potency [3] | Potency [4] | Potency [5]

O=P(OCCCl)(OCCCl)OCCCl
inactive: Potency [1] | Potency [2] | Potency [3] | Potency [4] | Potency [5] | Potency [6]

[CH3][Sn]([Cl])([Cl])[Cl]
inactive: Potency [1] | Potency [2] | Potency [3] | Potency [4] | Potency [5]

O=[N+]([O-])c1ccc(Nc2ccccc2)cc1
active: Potency [1] 43.6 µM | Potency [2] 15.4 µM | Potency [3] 54.9 µM and 13.7 µM | Potency [4] 30.9 µM and 10.9 µM | Potency [5] 38.9 µM

CC(C)(O)C(=O)Nc1ccc([N+](=O)[O-])c(C(F)(F)F)c1
active: Potency [2] 55.6 µM and 5.62 µM | Potency [3] 49.5 µM and 6.31 µM | Potency [4] 19.7 µM and 5.01 µM
inactive: Potency [1]

N#Cc1cccnc1
inactive: Potency [1] | Potency [2] | Potency [3] | Potency [4] | Potency [5]

CC(C)CON=O
inactive: Potency [1] | Potency [2] | Potency [3] | Potency [4] | Potency [5] | Potency [6]

CC(C)(c1ccccc1)c1ccc(O)cc1
inactive: Potency [1] | Potency [6]
active: Potency [2] 21.7 µM | Potency [3] 60.6 µM and 17.2 µM | Potency [4] 13.7 µM | Potency [5] 38.6 µM and 49 µM

Oc1ccc(Cl)cc1Cl
inactive: Potency [1] | Potency [2] | Potency [3] | Potency [4] | Potency [5] | Potency [6]

CCC[CH2][Sn]([Cl])([Cl])[CH2]CCC
active: Potency [1] 6.24 µM and 6.16 µM | Potency [2] 438 nM and 17.2 nM | Potency [3] 276 nM and 17.2 nM | Potency [4] 348 nM and 17.2 nM | Potency [5] 1.4 µM and 389 nM

CCCCC(C#N)(Cn1cncn1)c1ccc(Cl)cc1 (centres undefined)
inactive: Potency [1] | Potency [5]
active: Potency [2] 61.1 µM | Potency [3] 60.9 µM and 19.3 µM | Potency [4] 60.9 µM

S=c1[nH]c2ccccc2[nH]1
active: Potency [9] 3.86 µM
inactive: Potency [1] | Potency [2] | Potency [3] | Potency [4] | Potency [5] | Potency [7] | Potency [8] | activity change ([9]; at 70.3 µM (top of the series)) -1.99% | Potency [6] | Potency [10]

CCC(=O)Nc1ccc(Cl)c(Cl)c1
inactive: Potency [1] | Potency [2] | Potency [3] | Potency [4] | Potency [5] | Potency [8] | activity change ([9]; at 70.3 µM (top of the series)) -3.69% | activity change ([9]; at 95 µM (top of the series)) -4.49% | Potency [6]
active: Potency [7] 22.3 µM and 24.5 µM | Potency [10] 48.6 µM

Cn1c(-c2ccccc2)cc(-c2ccccc2)[n+]1C
inactive: Potency [1]
active: Potency [3] 2.73 µM and 864 nM | Potency [4] 4.32 µM and 2.43 µM

CC[n+]1c(-c2ccccc2)c2cc(N)ccc2c2ccc(N)cc21
active: Potency [1] 16.9 µM and 19 µM and 13.7 µM | Potency [3] 376 nM and 841 nM and 96.4 nM | Potency [4] 298 nM and 750 nM and 85.9 nM | Potency [5] 12 µM and 4.88 µM

Clc1ccc(C(Cl)(Cl)Cl)cc1
inactive: Potency [1] | Potency [3] | Potency [4] | Potency [5]

O=NN1CCOCC1
inactive: Potency [1] | Potency [2] | Potency [3] | Potency [5] | Potency [6]

Nc1ccc([N+](=O)[O-])cc1N
inactive: Potency [1] | Potency [5]
43.2 µM (active) and inactive: Potency [3]
active: Potency [2] 27.3 µM

C[N+](C)(C)C
inactive: Potency [1] | Potency [2] | Potency [3] | Potency [5] | Potency [6]

CSc1nc(NC(C)C)nc(NC(C)C)n1
inactive: Potency [1] | Potency [2] | Potency [5]

Brc1ccc(Br)cc1
inactive: Potency [1] | Potency [2] | Potency [3] | Potency [5] | Potency [6]

C[C@]12CC[C@H]3[C@@H](CCC4=CC(=O)CC[C@@H]43)[C@@H]1CC[C@@H]2O
active: Potency [2] 26.6 µM
inactive: Potency [1] | Potency [3] | Potency [5] | Potency [6]

CC(C)Nc1nc(Cl)nc(NC(C)C)n1
inactive: Potency [1] | Potency [2] | Potency [3] | Potency [4] | Potency [5] | Potency [6]

ClC(Cl)(Cl)c1ccccc1
inactive: Potency [1] | Potency [3] | Potency [4] | Potency [5]
